Reference: PubChem BioAssay (NCI)
About 79,000 compounds went through this panel and 15% of them were active in at least one assay; those are over-represented in the sample as a whole. The source made the active and inactive calls. Rule as the data show it: active = growth inhibition above about 70%; inactive = the rest.

Assays:
[1] = NCI Yeast Anticancer Drug Screen. Data for the wt2 strain (AID 169);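 also: 0% = growth of vehicle-treated yeast cultures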; conditions: S. cerevisiae wt2 strain growth inhibition, stronger effect = higher value
Procedure, shortened: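 Steps: yeast strain treated with compound; growth recorded; inhibition calculated relative to cultures given vehicle alone.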

[2] = NCI Yeast Anticancer Drug Screen. Data for the mlh1 strain (AID 171);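 also: 0% = growth of vehicle-treated control cultures of the same strain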; conditions: S. cerevisiae mlh1 strain growth inhibition, stronger effect = higher value
Procedure, shortened: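 Yeast screen: mutant strain plus compound, growth scored against vehicle control wells.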

[3] = NCI Yeast Anticancer Drug Screen. Data for the sgs1 strain (AID 173);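 also: 0% = growth of vehicle-only control cultures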; conditions: S. cerevisiae sgs1 mutant, stronger effect = higher value
Procedure, shortened: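 Inhibition of yeast growth served as the measure. The mutant strain was treated with each compound, and growth was normalised to cultures receiving vehicle alone.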

[4] = NCI Yeast Anticancer Drug Screen. Data for the mlh1 rad18 strain (AID 175); conditions: S. cerevisiae mlh1 rad18 strain growth inhibition, stronger effect = higher value
Procedure, shortened: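 Compound-treated yeast growth, normalised to vehicle controls. Strain bears defined DNA repair mutations.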

[5] = NCI Yeast Anticancer Drug Screen. Data for the rad18 strain (AID 177); conditions: S. cerevisiae rad18 mutant growth inhibition, stronger effect = higher value
Procedure, shortened: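 Inhibition values reflect reduced yeast growth compared with vehicle-treated controls, using a strain engineered with a DNA damage repair defect.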

[6] = NCI Yeast Anticancer Drug Screen. Data for the rad52 strain (AID 147);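 also: 0% = growth of vehicle-treated control cultures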; conditions: S. cerevisiae rad52 mutant growth inhibition, stronger effect = higher value
Procedure, shortened: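 Genetically altered yeast (DNA damage repair defect) treated with compound; inhibition calculated relative to vehicle.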

[7] = NCI Yeast Anticancer Drug Screen. Data for the wt1 strain (AID 149);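 also: 0% = growth of vehicle-treated wt1 cultures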; conditions: S. cerevisiae wt1 strain (SPY 50644) growth inhibition, stronger effect = higher value
Procedure, shortened: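 The wt1 strain was treated with compounds, and growth was compared with vehicle-treated cultures to give inhibition.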

[8] = NCI Yeast Anticancer Drug Screen. Data for the rad50EPP+ strain (AID 151);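 also: 0% = growth of vehicle-treated control cultures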; conditions: S. cerevisiae rad50 mutant strain, stronger effect = higher value
Procedure, shortened: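 Strain rad50EPP+; compound exposure; % growth inhibition vs vehicle.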

[9] = NCI Yeast Anticancer Drug Screen. Data for the mgt1 strain (AID 153); conditions: S. cerevisiae mgt1 mutant growth inhibition, stronger effect = higher value
Procedure, shortened: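 Read-out: yeast growth inhibition vs vehicle control. Strain mgt1, drawn from a panel altered in DNA damage repair or cell cycle control.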

[10] = NCI Yeast Anticancer Drug Screen. Data for the rad50 strain (AID 155);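 also: 0% = growth of vehicle-only cultures of the same strain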; conditions: S. cerevisiae rad50 strain growth inhibition, stronger effect = higher value
Procedure, shortened: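 Cells are treated with compound, grown, and their growth is then scored against vehicle-only cultures of the same repair-deficient yeast strain.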

[11] = NCI Yeast Anticancer Drug Screen. Data for the mec2-1 strain (AID 157); conditions: S. cerevisiae mec2-1 strain, stronger effect = higher value
Procedure, shortened: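 Cells of the genetically defined mec2-1 yeast strain are incubated with test compound. Inhibition of growth is calculated against vehicle-treated controls.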

[12] = NCI Yeast Anticancer Drug Screen. Data for the rad14 strain (AID 159);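 also: 0% = growth of vehicle-treated control cultures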; conditions: S. cerevisiae rad14 strain growth inhibition, stronger effect = higher value
Procedure, shortened: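 Readout: yeast growth inhibition, referenced to vehicle-only cultures. Strain bears a defined alteration in DNA damage repair.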

[13] = NCI Yeast Anticancer Drug Screen. Data for the sgs1 mgt1 strain (AID 161);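 also: 0% = growth of cultures given vehicle only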; conditions: S. cerevisiae sgs1 mgt1 strain, stronger effect = higher value
Procedure, shortened: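 Read-out: growth inhibition vs vehicle controls. Cells: mutant yeast strain deficient in DNA damage repair.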

[14] = NCI Yeast Anticancer Drug Screen. Data for the CLN2oe strain (AID 163);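 also: 0% = growth of vehicle-only control cultures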; conditions: S. cerevisiae CLN2oe strain, stronger effect = higher value
Procedure, shortened: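 Strain altered in cell-cycle control, incubated with compound; growth compared to solvent-treated controls.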

[15] = NCI Yeast Anticancer Drug Screen. Data for the cln2 rad14 strain (AID 165);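 also: 0% = growth equal to vehicle treated cultures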; conditions: S. cerevisiae cln2 rad14 strain, stronger effect = higher value
Procedure, shortened: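 The screen exposed genetically defined yeast (cln2 rad14) to test compounds and scored growth inhibition relative to vehicle-treated controls.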

[16] = NCI Yeast Anticancer Drug Screen. Data for the bub3 strain (AID 167); conditions: S. cerevisiae bub3 mutant strain, stronger effect = higher value
Procedure, shortened: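 Part of a panel of yeast mutants defective in DNA damage repair or cell cycle regulation. Each strain is grown with compound, and inhibition is calculated relative to solvent-treated cultures.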

[17] = at 5.0 µM (retest, dose inferred, filed as 0.5)
[18] = at 50.0 µM (retest, dose inferred, filed as 5.0)

Measured: growth inhibition

CC(C)c1ccccc1NC(=O)/C(Cl)=C(\Cl)C(=O)O
inactive: [1]; at 1.2 µM 1% | [1]; at 3.7 µM 0% | [1]; at 11.0 µM 0% | [1]; at 33.0 µM 4% | [2]; at 1.2 µM -1% | [2]; at 3.7 µM 1% | [2]; at 11.0 µM 2% | [2]; at 33.0 µM 4% | [2]; at 100.0 µM 66% | [3]; at 1.2 µM 2% | [3]; at 3.7 µM 4% | [3]; at 11.0 µM 5% | [3]; at 33.0 µM 12% | [4]; [17] 21% | [4]; [18] 28% | [4]; at 50.0 µM 11.9% | [5]; at 1.2 µM 0% | [5]; at 3.7 µM 0% | [5]; at 11.0 µM 1% | [5]; at 33.0 µM 8%
active: [1]; at 100.0 µM 88% | [3]; at 100.0 µM 96% | [5]; at 100.0 µM 98%

CC1(C)C(=O)OC(n2cc(F)c(=O)[nH]c2=O)C1=O (centres undefined)
active: [10]; [18] 74% | [13]; [18] 80%
inactive: [6]; at 1.2 µM -32% | [6]; at 3.7 µM -22% | [6]; at 11.0 µM -27% | [6]; at 33.0 µM -8% | [6]; at 100.0 µM 26% | [7]; at 1.2 µM -39% | [7]; at 3.7 µM -43% | [7]; at 11.0 µM -18% | [7]; at 33.0 µM -36% | [7]; at 100.0 µM 1% | [8]; at 1.2 µM -30% | [8]; at 3.7 µM -29% | [8]; at 11.0 µM -7% | [8]; at 33.0 µM 21% | [8]; at 100.0 µM 56% | [9]; at 1.2 µM 19% | [9]; at 3.7 µM 32% | [9]; at 11.0 µM 34% | [9]; at 33.0 µM 49% | [9]; at 100.0 µM 67% | [10]; at 1.2 µM -11% | [10]; at 3.7 µM -10% | [10]; [17] 25% | [10]; at 11.0 µM 3% | [10]; at 33.0 µM 17% | [10]; at 50.0 µM 6.6% | [10]; at 100.0 µM 37% | [11]; at 1.2 µM -31% | [11]; at 3.7 µM -5% | [11]; [17] 1% | [11]; at 11.0 µM -11% | [11]; at 33.0 µM 9% | [11]; [18] 34% | [11]; at 50.0 µM 2.95% | [11]; at 100.0 µM 60% | [12]; at 1.2 µM -36% | [12]; at 3.7 µM -37% | [12]; at 11.0 µM -18% | [12]; at 33.0 µM -15% | [12]; at 100.0 µM -8% | [13]; [17] 36% | [13]; at 50.0 µM 30% | [14]; at 1.2 µM 12% | [14]; at 3.7 µM 13% | [14]; at 11.0 µM -1% | [14]; at 33.0 µM 30% | [14]; at 100.0 µM -1% | [15]; [17] 27% | [15]; [18] 45% | [15]; at 50.0 µM 56.8% | [16]; at 1.2 µM 19% | [16]; at 3.7 µM 21% | [16]; [17] 45% | [16]; at 11.0 µM 19% | [16]; at 33.0 µM 37% | [16]; [18] 62% | [16]; at 50.0 µM 27.1% | [16]; at 100.0 µM 39% | [1]; at 1.2 µM 5% | [1]; at 3.7 µM 20% | [1]; at 11.0 µM 17% | [1]; at 33.0 µM 43% | [1]; at 100.0 µM 51% | [2]; at 1.2 µM -14% | [2]; at 3.7 µM -15% | [2]; at 11.0 µM -2% | [2]; at 33.0 µM 19% | [2]; at 100.0 µM 49% | [3]; at 1.2 µM -17% | [3]; at 3.7 µM -13% | [3]; at 11.0 µM -2% | [3]; at 33.0 µM 45% | [3]; at 100.0 µM 67% | [4]; [17] 13% | [4]; [18] 48% | [4]; at 50.0 µM 15.7% | [5]; at 1.2 µM 4% | [5]; at 3.7 µM 8% | [5]; at 11.0 µM 8% | [5]; at 33.0 µM 21% | [5]; at 100.0 µM 28%

CN(Cc1cnc2nc(N)nc(N)c2n1)c1ccc(C(=O)N[C@@H](CCC(=O)O)C(=O)O)cc1
active: [6]; at 100.0 µM 85% | [10]; [18] 82% | [10]; at 50.0 µM 88.6% | [10]; at 100.0 µM 85% | [11]; at 33.0 µM 88% | [11]; [18] 94% | [11]; at 50.0 µM 97.9% | [11]; at 100.0 µM 96% | [12]; at 100.0 µM 72% | [13]; at 50.0 µM 82.5% | [16]; at 50.0 µM 90.5% | [4]; at 50.0 µM 87.8% | [5]; at 100.0 µM 80%
inactive: [6]; at 1.2 µM -2% | [6]; at 3.7 µM -1% | [6]; at 11.0 µM 8% | [6]; at 33.0 µM 41% | [7]; at 1.2 µM -1% | [7]; at 3.7 µM -3% | [7]; at 11.0 µM -3% | [7]; at 33.0 µM 6% | [7]; at 100.0 µM 24% | [8]; at 1.2 µM -2% | [8]; at 3.7 µM -4% | [8]; at 11.0 µM -5% | [8]; at 33.0 µM 1% | [8]; at 100.0 µM 21% | [9]; at 1.2 µM -1% | [9]; at 3.7 µM -3% | [9]; at 11.0 µM -4% | [9]; at 33.0 µM 1% | [9]; at 100.0 µM 28% | [10]; at 1.2 µM -2% | [10]; at 3.7 µM 1% | [10]; [17] -2% | [10]; at 11.0 µM 6% | [10]; at 33.0 µM 38% | [11]; at 1.2 µM 1% | [11]; at 3.7 µM 2% | [11]; [17] 14% | [11]; at 11.0 µM 17% | [12]; at 1.2 µM -1% | [12]; at 3.7 µM -5% | [12]; at 11.0 µM -7% | [12]; at 33.0 µM 14% | [13]; [17] -3% | [13]; [18] 64% | [14]; at 1.2 µM 0% | [14]; at 3.7 µM 0% | [14]; at 11.0 µM -7% | [14]; at 33.0 µM -16% | [14]; at 100.0 µM 20% | [15]; [17] -1% | [15]; [18] 22% | [15]; at 50.0 µM -6.4% | [16]; at 1.2 µM 2% | [16]; at 3.7 µM -1% | [16]; [17] -7% | [16]; at 11.0 µM -7% | [16]; at 33.0 µM -4% | [16]; [18] 63% | [16]; at 100.0 µM 40% | [1]; at 1.2 µM -3% | [1]; at 3.7 µM -4% | [1]; at 11.0 µM -4% | [1]; at 33.0 µM 12% | [1]; at 100.0 µM 47% | [2]; at 1.2 µM -1% | [2]; at 3.7 µM -4% | [2]; at 11.0 µM -5% | [2]; at 33.0 µM 7% | [2]; at 100.0 µM 35% | [3]; at 1.2 µM -2% | [3]; at 3.7 µM -3% | [3]; at 11.0 µM 3% | [3]; at 33.0 µM 27% | [3]; at 100.0 µM 63% | [4]; [17] -2% | [4]; [18] 58% | [5]; at 1.2 µM -2% | [5]; at 3.7 µM 0% | [5]; at 11.0 µM 4% | [5]; at 33.0 µM 30%
